Results: PubChem BioAssay (EPA / NIEHS)
Active and inactive are the calls of the source. How the source made its calls: active means hit-call score of the fitted dose curve at least 0.9, where 1 is the maximum; inactive means score below 0.9.

What was measured:
[1] = ATG_E_Box_CIS: Attagene CIS-FACTORIAL HepG2 Assay for human Enhancer Box (E-box) (AID 2282936); details: HepG2 E-box cis-reporter transcription, actives raise or lower the signal
Summary of the method: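 E-box-driven reporter transcripts measured in transiently transfected HepG2 after 24 h exposure: RNA reverse-transcribed, PCR-amplified, fluorescently labelled, digested and resolved by capillary electrophoresis. Gain or loss relative to DMSO.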

[2] = ATG_M_61_CIS: Attagene CIS-FACTORIAL HepG2 Assay for M61 Transcription Factor (Internal Marker) (AID 2282937); details: HepG2 Attagene CIS-FACTORIAL M61 internal marker reporter; actives raise or lower the signal
Summary of the method: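 Background-control endpoint: HepG2 cells with cis-regulated reporter constructs, 24 h exposure, reporter mRNA detected via fluorescent primer extension and capillary electrophoresis; values from bidirectional fitting with DMSO baseline.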

[3] = ATG_EGR_CIS: Attagene CIS-FACTORIAL HepG2 Assay for human Early Growth Response 1 (EGR1) (AID 2282938); details: HepG2 Attagene CIS-FACTORIAL EGR reporter mRNA; actives raise or lower the signal
Summary of the method: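 Endpoint derived by bidirectional fitting versus DMSO vehicle. Method: cis-promoter reporter units transfected into HepG2, 24 h dosing, RNA isolation, RT-PCR with 6-FAM primer extension and HpaI digestion, then capillary electrophoresis fluorescence detection.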

[4] = ATG_M_19_CIS: Attagene CIS-FACTORIAL HepG2 Assay for M19 Transcription Factor (Internal Marker) (AID 2282939); details: HepG2 Attagene CIS-FACTORIAL M19 internal marker reporter; actives raise or lower the signal
Summary of the method: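 HepG2 cells transiently transfected with cis-regulated multiplexed reporter units, dosed 24 h. Reporter mRNA quantified by RT-PCR and capillary electrophoresis; internal background marker fitted bidirectionally versus DMSO.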

[5] = ATG_ERE_CIS: Attagene CIS-FACTORIAL HepG2 Assay for Estrogen Response Element (ERE) (AID 2282940); details: HepG2 ERE cis-reporter, Attagene RNA transcript; actives raise or lower the signal
Summary of the method: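 HepG2 cells transiently transfected with multiplexed cis-element reporter units, measuring endogenous transcription factor activity; ERE reporter mRNA quantified after 24 h exposure by RT-PCR, fluorescent labelling, HpaI digestion and capillary electrophoresis. Bidirectional change versus DMSO.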

[6] = ATG_Ets_CIS: Attagene CIS-FACTORIAL HepG2 Assay for human Erythroblast Transformation Specific (ETS) (AID 2282941); details: HepG2 ETS cis-reporter transcription, actives raise or lower the signal
Summary of the method: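 RT-PCR/capillary electrophoresis fluorescence read-out of reporter mRNA; HepG2 transient multi-reporter transfection; 24 h compound exposure; gain or loss of signal fitted bidirectionally relative to DMSO.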

[7] = molecular target: Hepatocyte nuclear factor 3-beta (Homo sapiens) (UniProt Q9Y261); assay: ATG_FoxA2_CIS: Attagene CIS-FACTORIAL HepG2 Assay for human Forkhead box A2 (FOXA2) (AID 2282942); details: HepG2 cis-reporter transcription factor activity, 24 h; actives raise or lower the signal
Summary of the method: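 Measured: reporter mRNA induction or loss in HepG2 transiently carrying multiple cis-regulated reporter units, 24 h after dosing. Quantified by RT-PCR plus capillary electrophoresis, normalised to DMSO.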

[8] = ATG_FoxO_CIS: Attagene CIS-FACTORIAL HepG2 Assay for human Forkhead box O (FoxO) (AID 2282943); details: HepG2 Attagene cis-reporter, FoxO element, mRNA; actives raise or lower the signal
Summary of the method: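 Human hepatoma HepG2 cells carry transiently introduced reporter transcription units controlled by cis promoter elements. Chemical treatment lasted 24 h, and mRNA signal was compared with DMSO.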

[9] = ATG_GATA_CIS: Attagene CIS-FACTORIAL HepG2 Assay for human GATA Binding Protein (AID 2282944); details: HepG2 GATA cis-element reporter, Attagene multiplex mRNA; actives raise or lower the signal
Summary of the method: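 HepG2 cells transiently transfected with multiplexed cis-element reporter units measure endogenous GATA activity; after 24 h compound exposure, reporter mRNA quantified by RT-PCR and capillary electrophoresis. Changes fitted in both directions vs DMSO.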

[10] = ATG_GLI_CIS: Attagene CIS-FACTORIAL HepG2 Assay for human Zinc Finger Protein GLI1 (AID 2282945); details: HepG2, Attagene cis-factorial reporter mRNA, GLI element; actives raise or lower the signal
Summary of the method: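 Bidirectional curve fits relative to DMSO, using reporter mRNA levels from RT-PCR plus capillary electrophoresis. Cells were HepG2 transiently carrying cis-regulated reporter constructs, harvested 24 h after dosing.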

[11] = molecular target: Bile acid receptor (Homo sapiens) (UniProt Q96RI1); assay: ATG_IR1_CIS: Attagene CIS-FACTORIAL HepG2 Assay for human Nuclear Receptor Subfamily 1 Group H Member 4 (NR1H4), IR1 submotif (AID 2282946); details: IR1 reporter transcription, actives raise or lower the signal
Summary of the method: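 HepG2 cells transiently transfected with multiplexed cis-element reporter units read endogenous transcription factor activity. After 24 h compound exposure, reporter mRNA was quantified by RT-PCR, fluorescent labelling, HpaI digestion and capillary electrophoresis; bidirectional fitting versus DMSO baseline.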

[12] = ATG_GRE_CIS: Attagene CIS-FACTORIAL HepG2 Assay for human Glucocorticoid Response Elements (GRE) (AID 2282947); details: HepG2 GRE cis-reporter, Attagene multiplex mRNA; actives raise or lower the signal
Summary of the method: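 Reporter transcripts read by RT-PCR with capillary electrophoresis fluorescence after a 24 h chemical exposure of HepG2 cells transiently transfected with multiple cis-element reporter units. Gain or loss fitted against DMSO.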

[13] = ATG_ISRE_CIS: Attagene CIS-FACTORIAL HepG2 Assay for human Interferon Regulatory Factor 1 (IRF1) binding to an Interferon-Stimulated Response Element (ISRE) (AID 2282948); details: HepG2 ISRE cis-reporter (Attagene), mRNA transcription readout; actives raise or lower the signal
Summary of the method: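 Read-out: fluorescent RT-PCR products resolved by capillary electrophoresis, reporting endogenous transcription factor activity via ISRE-driven reporter mRNA in transfected HepG2 cells dosed for 24 h; gain or loss fitted relative to DMSO.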

[14] = ATG_M_32_CIS: Attagene CIS-FACTORIAL HepG2 Assay for M32 Transcription Factor (Internal Marker) (AID 2282949); details: HepG2 Attagene cis-factorial M32 reporter, mRNA; actives raise or lower the signal;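 further: background control marker of the multiplexed CIS panel rather than a real target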
Summary of the method: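 HepG2 human liver cells transiently transfected with cis-promoter-driven multiple reporter transcription units, dosed 24 h. Reporter mRNA quantified by RT-PCR, FAM-labelled primer extension, HpaI digest and capillary electrophoresis; bidirectional fit versus DMSO baseline.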

[15] = ATG_M_06_CIS: Attagene CIS-FACTORIAL HepG2 Assay for M06 Transcription Factor (Internal Marker) (AID 2282950); details: HepG2 Attagene CIS-FACTORIAL M06 internal marker reporter; actives raise or lower the signal
Summary of the method: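 Internal background marker within multiplexed cis-reporter HepG2 system. Cells transiently transfected, dosed 24 h; reporter mRNA measured by RT-PCR, HpaI digestion and capillary electrophoresis. Bidirectional fit relative to DMSO.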

[16] = molecular target: Hypoxia-inducible factor 1-alpha (Homo sapiens) (UniProt Q16665); assay: ATG_HIF1a_CIS: Attagene CIS-FACTORIAL HepG2 Assay for human Hypoxia Inducible Factor 1 (HIF1A) (AID 2282951); details: HepG2 Attagene cis-factorial HIF1a reporter transcription; actives raise or lower the signal
Summary of the method: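 Dosed 24 h, transfected HepG2 cells yielded total RNA whose reporter transcripts were RT-PCR-amplified and sized by capillary electrophoresis using fluorescent labelling; DMSO defined baseline, with gain and loss of signal both fitted.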

[17] = molecular target: Hepatocyte nuclear factor 6 (Homo sapiens) (UniProt Q9UBC0); assay: ATG_HNF6_CIS: Attagene CIS-FACTORIAL HepG2 Assay for human Hepatocyte Nuclear Factor 6 (HNF6) (AID 2282952); details: HepG2 Attagene cis-factorial HNF6 reporter transcription; actives raise or lower the signal
Summary of the method: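 Using cis-element reporters in HepG2 liver cells, the assay tracks endogenous factor-driven transcription 24 h post-dosing. Signal comes from 6-FAM-labelled, HpaI-digested RT-PCR fragments, with gain or loss scored against DMSO.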

[18] = molecular target: Heat shock factor protein 1 (Homo sapiens) (UniProt Q00613); assay: ATG_HSE_CIS: Attagene CIS-FACTORIAL HepG2 Assay for human Heat Shock Transcription Factor 1 (HSE) (AID 2282953); details: HepG2 HSE cis-reporter, Attagene RNA transcription; actives raise or lower the signal
Summary of the method: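 HepG2 cells transfected with cis-promoter reporter units sensing endogenous transcription factor activity; reporter mRNA quantified 24 h post-dose by RT-PCR and capillary electrophoresis of 6-FAM-labelled products. Bidirectional fitting against DMSO.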

[19] = ATG_PBREM_CIS: Attagene CIS-FACTORIAL HepG2 Assay for human Phenobarbital-responsive Enhancer Module (PBREM) (AID 2282955); details: HepG2 PBREM cis-reporter, Attagene multiplexed transcription; actives raise or lower the signal
Summary of the method: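 Transfected liver-derived HepG2 cells exposed 24 h; PBREM reporter transcript quantified via RT-PCR and capillary electrophoresis, with activity in either direction referenced to DMSO.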

[20] = ATG_MRE_CIS: Attagene CIS-FACTORIAL HepG2 Assay for human Metal Responsive Element (MRE) (AID 2282954); details: HepG2 MRE cis-reporter transcription, Attagene multiplex; actives raise or lower the signal
Summary of the method: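 Endogenous MRE-dependent transcription read as reporter mRNA in transiently transfected human HepG2 cells at 24 h. RNA reverse-transcribed, PCR-amplified, labelled and resolved by capillary electrophoresis; gain or loss relative to DMSO.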

Measured: AC50

Bile acid receptor (Homo sapiens), sequence (Q96RI1 whole entry, looked up): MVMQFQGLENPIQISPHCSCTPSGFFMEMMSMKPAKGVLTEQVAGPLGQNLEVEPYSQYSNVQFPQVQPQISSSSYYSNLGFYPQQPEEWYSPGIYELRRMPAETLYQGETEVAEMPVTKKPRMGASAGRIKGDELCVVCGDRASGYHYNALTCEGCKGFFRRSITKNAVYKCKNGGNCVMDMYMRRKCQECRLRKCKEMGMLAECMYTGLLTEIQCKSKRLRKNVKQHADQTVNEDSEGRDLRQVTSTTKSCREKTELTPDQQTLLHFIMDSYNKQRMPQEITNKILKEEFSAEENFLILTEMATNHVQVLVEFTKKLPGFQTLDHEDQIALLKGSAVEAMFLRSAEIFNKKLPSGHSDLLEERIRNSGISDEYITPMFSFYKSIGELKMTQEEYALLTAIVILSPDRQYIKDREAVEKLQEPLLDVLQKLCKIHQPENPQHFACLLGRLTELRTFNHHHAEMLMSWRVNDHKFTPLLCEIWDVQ
Heat shock factor protein 1 (Homo sapiens), sequence (Q00613 whole entry, looked up): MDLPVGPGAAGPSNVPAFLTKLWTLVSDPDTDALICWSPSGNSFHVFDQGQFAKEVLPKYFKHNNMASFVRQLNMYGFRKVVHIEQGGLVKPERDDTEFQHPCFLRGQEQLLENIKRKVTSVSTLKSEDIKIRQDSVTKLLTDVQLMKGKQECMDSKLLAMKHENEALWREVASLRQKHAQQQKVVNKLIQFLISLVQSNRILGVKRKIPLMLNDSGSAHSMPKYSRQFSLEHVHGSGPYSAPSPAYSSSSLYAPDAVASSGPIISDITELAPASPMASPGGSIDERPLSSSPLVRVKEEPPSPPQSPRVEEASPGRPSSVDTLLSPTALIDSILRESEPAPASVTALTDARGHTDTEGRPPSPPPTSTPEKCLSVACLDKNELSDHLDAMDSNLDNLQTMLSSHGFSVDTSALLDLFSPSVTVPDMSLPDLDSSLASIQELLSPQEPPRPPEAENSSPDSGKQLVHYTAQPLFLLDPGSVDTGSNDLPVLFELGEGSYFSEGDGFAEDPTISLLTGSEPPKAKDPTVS
Hypoxia-inducible factor 1-alpha (Homo sapiens), sequence (Q16665 whole entry, looked up): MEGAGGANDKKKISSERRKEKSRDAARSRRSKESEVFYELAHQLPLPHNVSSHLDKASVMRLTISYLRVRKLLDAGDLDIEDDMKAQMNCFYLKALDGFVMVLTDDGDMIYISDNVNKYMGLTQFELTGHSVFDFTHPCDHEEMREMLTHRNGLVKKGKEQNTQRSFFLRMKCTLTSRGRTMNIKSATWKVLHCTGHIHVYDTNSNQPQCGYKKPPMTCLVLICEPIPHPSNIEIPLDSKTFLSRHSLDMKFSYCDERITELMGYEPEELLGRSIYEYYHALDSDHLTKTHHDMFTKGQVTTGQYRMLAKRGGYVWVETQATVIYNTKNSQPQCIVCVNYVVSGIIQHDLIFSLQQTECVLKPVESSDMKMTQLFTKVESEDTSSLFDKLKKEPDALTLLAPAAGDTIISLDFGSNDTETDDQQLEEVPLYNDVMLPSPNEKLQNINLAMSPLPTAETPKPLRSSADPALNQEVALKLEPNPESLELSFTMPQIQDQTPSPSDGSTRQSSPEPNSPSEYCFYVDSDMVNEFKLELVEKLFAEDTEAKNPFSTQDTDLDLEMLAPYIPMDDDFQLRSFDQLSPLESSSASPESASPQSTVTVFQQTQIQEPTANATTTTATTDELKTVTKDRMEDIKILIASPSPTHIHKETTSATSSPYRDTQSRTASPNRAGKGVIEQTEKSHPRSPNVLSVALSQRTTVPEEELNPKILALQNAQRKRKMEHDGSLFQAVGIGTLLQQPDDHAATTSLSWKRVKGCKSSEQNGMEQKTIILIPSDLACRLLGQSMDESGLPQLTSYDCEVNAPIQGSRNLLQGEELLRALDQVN
Hepatocyte nuclear factor 6 (Homo sapiens), sequence (Q9UBC0 whole entry, looked up, the tested form may be a part): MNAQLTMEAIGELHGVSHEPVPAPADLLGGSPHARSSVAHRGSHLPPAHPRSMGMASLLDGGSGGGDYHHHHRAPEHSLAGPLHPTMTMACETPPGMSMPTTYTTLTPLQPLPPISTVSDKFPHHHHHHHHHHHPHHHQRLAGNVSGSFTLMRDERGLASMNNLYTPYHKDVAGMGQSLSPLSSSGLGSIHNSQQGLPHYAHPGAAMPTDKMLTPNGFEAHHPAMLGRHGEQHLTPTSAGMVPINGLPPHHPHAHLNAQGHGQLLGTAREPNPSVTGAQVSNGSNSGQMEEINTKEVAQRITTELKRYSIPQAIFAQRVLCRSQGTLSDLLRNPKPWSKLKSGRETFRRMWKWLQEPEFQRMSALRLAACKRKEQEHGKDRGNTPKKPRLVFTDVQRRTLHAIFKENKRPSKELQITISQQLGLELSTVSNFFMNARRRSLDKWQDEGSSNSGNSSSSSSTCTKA
Hepatocyte nuclear factor 3-beta (Homo sapiens), sequence (Q9Y261 whole entry, looked up): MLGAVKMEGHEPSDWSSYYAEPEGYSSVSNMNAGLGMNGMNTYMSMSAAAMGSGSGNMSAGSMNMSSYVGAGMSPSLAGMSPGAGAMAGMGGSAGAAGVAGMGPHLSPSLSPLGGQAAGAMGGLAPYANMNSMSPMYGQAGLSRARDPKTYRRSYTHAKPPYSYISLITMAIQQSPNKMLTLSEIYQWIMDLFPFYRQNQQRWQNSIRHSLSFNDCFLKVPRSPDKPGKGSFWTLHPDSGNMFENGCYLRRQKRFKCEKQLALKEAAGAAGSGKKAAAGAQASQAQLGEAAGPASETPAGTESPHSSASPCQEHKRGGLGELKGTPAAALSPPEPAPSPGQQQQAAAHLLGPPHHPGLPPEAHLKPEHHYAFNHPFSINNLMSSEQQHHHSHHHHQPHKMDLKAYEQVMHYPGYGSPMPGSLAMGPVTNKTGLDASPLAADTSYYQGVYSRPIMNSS

CC[C@H](C)C(=O)O[C@H]1C[C@@H](C)C=C2C=C[C@H](C)[C@H](CC[C@@H]3C[C@@H](O)CC(=O)O3)[C@H]21
active: [5] 8.11 µM
inactive: [1] | [2] | [3] | [4] | [6] | [7] | [8] | [9] | [10] | [11] | [12] | [13] | [14] | [15] | [16] | [17] | [18] | [19]

COCCOCCOCCOC
inactive: [1] | [2] | [3] | [4] | [6] | [7] | [8] | [9] | [10] | [11] | [12] | [13] | [14] | [15] | [16] | [17] | [18]

CCc1cc(SCc2sc(-c3ccc(C(F)(F)F)cc3)nc2CN2CCN(c3ccc(OC)cc3)CC2)ccc1OCC(=O)O
active: [1] 11 µM | [3] 15.8 µM | [11] 3.93 µM | [13] 14 µM | [16] 15.3 µM | [18] 18.1 µM | [20] 8.53 µM | [19] 17 µM
inactive: [2] | [4] | [6] | [7] | [8] | [9] | [10] | [12] | [14] | [15] | [17]

CN(C)c1ccc(Cc2ccc(N(C)C)cc2)cc1
active: [1] 31.1 µM | [3] 25.6 µM | [20] 50.3 µM
inactive: [2] | [4] | [6] | [7] | [8] | [9] | [10] | [11] | [12] | [13] | [14] | [15] | [16] | [17] | [18]

CC(O)CN(CCN(CC(C)O)CC(C)O)CC(C)O (configuration not stated)
inactive: [1] | [2] | [3] | [4] | [6] | [7] | [8] | [9] | [10] | [11] | [12] | [13] | [14] | [15] | [17] | [18] | [20] | [19]

Cn1cnc([N+](=O)[O-])c1Sc1ncnc2nc[nH]c12
active: [5] 29 µM | [13] 63.3 µM
inactive: [1] | [2] | [3] | [4] | [6] | [7] | [8] | [9] | [10] | [12] | [14] | [15] | [17] | [20] | [19]

CCOCCO
inactive: [1] | [2] | [3] | [4] | [6] | [7] | [8] | [9] | [10] | [11] | [12] | [13] | [14] | [15] | [16] | [17] | [18] | [20] | [19]
